# From PubChem BioAssay (Tox21)
# Records with an inconclusive call do not appear. The source made the active and inactive calls. Calls follow the shape of the full dose curve.
# Assay: qHTS assay to identify small molecule agonists of the endoplasmic reticulum stress response signaling pathway - cell viability counter screen (AID 1159517);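 also: HeLa cells carrying an ER stress response element beta-lactamase reporter; nearly all actives have a fitted effect of over 50% in size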
# Details: ESRE-bla HeLa viability, CellTiter-Glo luminescence, 5 h; series mostly up to 61 µM
# How it was run: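 CellTiter-Glo was added to wells already read for beta-lactamase FRET, and luminescence was recorded 30 min later. Cells: ESRE-bla HeLa, 1,500 per well, compound exposure 5 hr at 37 C.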
row,SMILES,outcome
1,Nc1ccc(Oc2ccc(N)cc2)cc1,inactive
2,CC(C)(Cl)Cl,inactive
3,CN(C)[C@@H]1C(=O)C(C(N)=O)=C(O)[C@@]2(O)C(=O)C3=C(O)c4c(O)cccc4[C@@](C)(O)[C@H]3C[C@@H]12,inactive
4,Nc1ccccc1C(=O)O,inactive
5,C=CCO,inactive
6,c1ccc2c(c1)oc1ccccc12,inactive
7,CC(C)=C[C@@H]1[C@@H](C(=O)OCc2coc(Cc3ccccc3)c2)C1(C)C,inactive
8,[O-][Cl+2]([O-])O,inactive
9,Nc1ccc(Cc2ccc(N)cc2)cc1,inactive
10,CCCCOC(=O)c1ccccc1C(=O)OCCCC,inactive
11,COC(=O)c1ccccc1C(=O)OC,inactive
12,Clc1ccc(Cl)cc1,inactive
13,O=C(NC(=O)c1c(F)cccc1F)Nc1cc(Cl)c(OC(F)(F)C(F)C(F)(F)F)cc1Cl (configuration not stated),inactive
14,c1cc2c3c(cccc3c1)CC2,inactive
15,C=C(C)CCl,inactive
16,CC(NC(C)(C)C)C(=O)c1cccc(Cl)c1 (configuration not stated),inactive
17,c1ccc(OP(Oc2ccccc2)Oc2ccccc2)cc1,inactive
